Vif-APOBEC3G blk – inhibitors of Vif-APOBEC3G interaction. HeLa A3G-eYFP + Vif (tagged APOBEC3G with the HIV-1 protein that degrades it), YFP fluorescence, overnight. Potency, µM (series often up to 46.1 µM), inactives show top-dose activity, negative = active, most hits filed as inhibitors. AID 602310. 410,000 compounds, 0.076% hits. Q9HC16; further: on the % scale 0 is the no-effect control and ±100 the full control effect; nearly all actives have a fitted effect of over 60% in size
Target sequence (Q9HC16 whole entry, looked up): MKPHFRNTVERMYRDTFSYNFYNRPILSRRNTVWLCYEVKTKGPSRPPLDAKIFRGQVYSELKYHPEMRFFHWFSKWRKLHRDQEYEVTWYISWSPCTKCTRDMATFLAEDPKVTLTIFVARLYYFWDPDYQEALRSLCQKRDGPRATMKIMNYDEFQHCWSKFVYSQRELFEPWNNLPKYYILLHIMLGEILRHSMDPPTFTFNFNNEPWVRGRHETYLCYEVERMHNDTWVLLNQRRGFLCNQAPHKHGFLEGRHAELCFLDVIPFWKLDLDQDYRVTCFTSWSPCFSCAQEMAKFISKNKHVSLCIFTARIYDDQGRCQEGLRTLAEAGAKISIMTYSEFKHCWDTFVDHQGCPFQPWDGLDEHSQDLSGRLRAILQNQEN
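Read-out is eYFP fluorescence (Ex 488/Em 500-530) from Vif-expressing HeLa A3G-eYFP cells; more signal means A3G escaped Vif-mediated degradation. Cells plated overnight, compound pinned in, incubated overnight at 37 deg C.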
GRP78 ERSR act – induces the endoplasmic reticulum stress response in human glioma cells; U87-MG GRP78 promoter luciferase reporter, 16 h; AID 602332; Potency, µM, for inactives: at the highest dose activation, hits mostly activators; 420,000 compounds, 0.02% hits; further: series mostly up to about 76 µM; % of control where 0% means no effect; nearly all actives have a fitted effect of over 35% in size
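ERSR induction read as luciferase luminescence (Bright-Glo, 10 min at room temperature) in stably transfected human U87-MG glioma cells exposed to compounds for 16 h, using GRP78 as sensor.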
Vif-APOBEC3F blk – Vif-A3F binding inhibition; HeLa A3F-eYFP + Vif (tagged APOBEC3F with the HIV-1 protein that degrades it), YFP fluorescence increase; Potency, µM (top dose mostly 46.1 µM), inactives show at the top dose activity, negative = active; 390,000 compounds, 0.2% hits; further: % of control where 0% means no effect; nearly all actives have a fitted effect of over 65% in size
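HeLa cells stably expressing Vif plus C-terminally eYFP-tagged A3F were seeded, incubated overnight at 37 deg C, dosed with compound, incubated overnight again at 37 deg C. Yellow fluorescence (Ex 488/Em 500-530) reported blocked Vif-mediated A3F-eYFP degradation.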
Epigenetic derep – derepresses silenced GFP reporter in murine cells. murine LDR cells, GFP reporter derepression, 30 h. Potency, µM (series often up to 53.9 µM), for inactives: top-dose GFP activation, most hits filed as activators. 280,000 compounds, 0.2% hits; further: % of control where 0% means no effect; nearly all actives have a fitted effect of over 60% in size
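Derepression of a silenced CMV-GFP reporter in murine LDR cells is scored by enumerating GFP-positive cells with a laser-scanning microplate cytometer after 30 hours of treatment at 37 C.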
Starred values were filed as active, the others as inactive; i = inactive; ? = inconclusive; . = not tested or not shown; [ ] = remark or other dose. The list is not random: actives were taken first. Their share in the collection is about 0.35%. The call rests on the fitted dose curve; in most records, active means well fitted curve in the direction sought with a large enough effect; inconclusive means small, poorly fitted or top-dose-only effect, or another doubt; inactive means no such curve, though single readings can be large; an effect the other way counts as inactive or inconclusive. Potency means the concentration at half of the fitted maximal effect.

SMILES | Vif-APOBEC3G blk | GRP78 ERSR act | Vif-APOBEC3F blk | Epigenetic derep
Cc1ccnc(NC(=O)Nc2ccc3c(c2)N(C)C(=O)CS3)c1 | ? | 4% | 25µM* | 0%
COc1cc(/C=C/C(=O)c2ccc3c(c2)OCO3)cc(OC)c1OC | -22% | 28µM* | -3% | .
CC(=O)c1cccc(NC(=S)N2c3ccccc3CC2C)c1 (centres undefined) | 8.9µM* | -4% | 5% | -1%
CCN(CC)Cc1c(O)ccc2c1O/C(=C\C=C\c1ccccc1)C2=O | -4% | 15% | ? | -1%
C=CCOC(=O)c1sc(NC(=O)c2ccc(OC)cc2)nc1C | 0% | -7% | -4% | 1%
Cc1ccc(COc2ccc(CNCCCN3CCCCCC3=O)cc2)cc1 | 5% | 1% | 2% | .
O=[N+]([O-])c1ccc(Nc2nc(NCCN3CCOCC3)nc(Nc3ccc(Cl)cc3)n2)cc1 | 1% | -5% | . | .
COc1ccc2nc(SCC(=O)Nc3ccc4sc(C)nc4c3)c(C#N)cc2c1 | -6% | -3% | 22µM* | 3.5µM*
Fc1ccc(NC(=S)Nc2nccs2)cc1 | -1% | 0% | ? | 15%
COc1cc2ccccc2nn1 | -5% | -4% | -1% | 2%
COc1cc(C=O)cc(OC)c1[N+](=O)[O-] | -6% | -3% | . | .
Cc1nn(C)cc1/C=N/NC(=S)Nc1ccccc1 | -1% | -1% | 6% | 4µM*
COc1ccc(N=Cc2c(O)c3ccccc3n2C(C)=O)cc1 | 13µM* | 1% | 13µM* | 14%
Cc1ccccc1N(C)S(=O)(=O)c1nnc(NC(=O)C(C)C)s1 | 4% | -2% | 1% | 22µM*
COc1ccc(CN2CCCC(n3cc(C(=O)N4CCCCC4)nn3)C2)cc1OC (centres undefined) | . | -3% | . | .
Fc1ccc(C2=NN(c3ccccc3)C(c3ccco3)C2)cc1 (centres undefined) | -5% | -1% | -2% | -1%
Cc1cn([C@@H]2C[C@H](N=[N+]=N)[C@H](CO)O2)c(=O)[nH]c1=O | . | -4% | . | 0%[16.9 µM]
CC1(C)OC(C(O)(c2cc(C(F)(F)F)cc(C(F)(F)F)c2)c2cc(C(F)(F)F)cc(C(F)(F)F)c2)C(C(O)(c2cc(C(F)(F)F)cc(C(F)(F)F)c2)c2cc(C(F)(F)F)cc(C(F)(F)F)c2)O1 (centres undefined) | . | -4% | . | 2%[10.1 µM]
C/C=C/c1cc(CN2CCN(c3ccc(OC)cc3)CC2)c(O)c(OC)c1 | 1% | -3% | 1% | -1%
Cc1cc(C)c2c3c(c(-c4ccccc4)n2n1)c(=O)n(C)c(=O)n3C | 2% | -6% | 13% | .
CCOC(=O)Nc1ccc2c3c(cccc13)-c1ccccc1-2 | ? | 2% | 3.5µM* | .
CCCCCCc1cc2cc(-c3nnc(-c4cc(OC)c(OC)c(OC)c4)o3)c(=O)oc2cc1O | ? | -3% | ? | 4%
CCN(CC)c1ccc(/C=c2/sc3nnc(-c4ccccc4C)n3c2=O)cc1 | -3% | 0% | 1.3µM* | 7%
CCOC(=O)c1ccc(NC(=O)CSc2nc(-c3ccc(OC)cc3)cc(C(F)(F)F)c2C#N)cc1 | ? | -1% | 25µM* | ?
CCOc1ccc(C(=O)Nc2cc(-c3nc4ccccc4[nH]3)ccc2C)cc1[N+](=O)[O-] | -8% | 2% | 6% | -4%
SMILES | Vif-APOBEC3G blk | GRP78 ERSR act | Vif-APOBEC3F blk | Epigenetic derep
CCCCn1c(N)c(N(CC(C)C)C(=O)Cc2ccc(S(=O)(=O)N3CCOCC3)s2)c(=O)[nH]c1=O | ? | -4% | 25µM* | .
CC(OC(=O)Cn1[nH]c(=O)c2ccccc2c1=O)C(=O)NC1(C#N)CCCCC1 (centres undefined) | 1% | -4% | -10% | .
CCOC(=O)c1c(NC(=O)CSc2nc3ccc(OC)cc3[nH]2)sc2c1CC(C)(C)NC2(C)C | ? | -3% | 25µM* | .
O=C(NCc1cccc(F)c1)c1cccc2c1C(=O)c1ccc(N3CCC(Cc4ccccc4)CC3)cc1S2(=O)=O | 11µM* | 1% | 32µM* | .
COc1ccc2c(c1)c1nc3ccccc3nc1n2Cc1ccc(OC)c(OC)c1 | ? | -2% | 25µM* | ?
CCOC(=O)c1sc2ncc([N+](=O)[O-])cc2c1N | -2% | 4% | 11% | -2%
CC(C)(C)C(=O)NC(=S)NNC(=O)C(c1ccccc1)c1ccccc1 | 3% | 22µM* | 2% | -1%
CCOC(=O)c1ccc2c(c1)N(C)C(=O)c1ccccc1S2 | -1% | -5% | 3% | .
COc1cc(-c2cc(O)c(-c3ccc4ccccc4n3)c(=O)[nH]2)cc(OC)c1OC | 10µM* | 5% | 11µM* | .
C=C(CC[C@]12OC(C(=O)O)C(O)(C(=O)O)C(C(=O)O)(O1)C(OC(=O)/C=C/[C@@H](C)C[C@@H](C)CC)C2O)[C@@H](OC(C)=O)[C@H](C)Cc1ccccc1 (some centres undefined) | 3% | 3% | . | .
O=C(NCc1ccc(OC(F)(F)F)cc1)c1cccc2c1C(=O)c1ccc(N3CCC(Cc4ccccc4)CC3)cc1S2(=O)=O | -9% | -4% | ? | .
Cc1ccc(S(=O)(=O)C(C#N)c2nc3ccccc3nc2N2CCCC2)cc1 (centres undefined) | ? | -4% | 22µM* | -1%
O=C1S/C(=C\c2ccc(N3CCOCC3)o2)C(=O)N1c1ccccc1 | 4.5µM* | -8% | ? | 14µM*
CCc1cc2c(N=Nc3c(O)[nH]c4ccccc34)ncnc2s1 | -24% | -3% | ? | 22µM*
CCS(=O)(=O)N1CCc2cc(C(=O)N3CCN(c4cccc(C(F)(F)F)c4)CC3)ccc21 | 13µM* | -4% | -6% | -6%
CC1=C(n2nnc3ccccc32)C(c2ccccc2)C(C#N)=C(N)O1 (centres undefined) | -17% | 0% | 25µM* | 3%
COc1cc(/C=C2\SC(=S)N(Nc3ccccc3)C2=O)ccc1O | ? | 3% | ? | 0%
COc1ccc(-c2cc(C(F)(F)F)c(C#N)c(SCC(=O)Nc3ccccc3C#N)n2)cc1 | -21% | -6% | . | 7.9µM*
CCC1(c2ccccc2)NC(=O)NC1=O (centres undefined) | . | 1% | . | .
COC(=O)c1cc(NC(=O)c2ccccc2)c(=O)oc1/C=C/Nc1ccc(Oc2ccccc2)cc1 | ? | 1% | 8.9µM* | ?
CCCN1C(=O)/C(=C\C=C2\N(CC)c3ccccc3C2(C)C)SC1=S | ? | -2% | 3.5µM* | -6%
COc1ccc(C(=O)Nc2cc(C(C)=O)c(C)oc2=O)cc1 | -3% | 1% | ? | 2%
CCC[N+](C)(C)c1ccc(/C=C/c2ccncc2)cc1 | ? | -2% | . | .
COc1ccc(N=Cc2sc(O)c3ccccc23)cc1 | 13µM* | 2% | -17% | 10µM*
CCCCn1c(N)c(N(CCC(C)C)C(=O)Cc2ccc(S(=O)(=O)N3CCOCC3)s2)c(=O)[nH]c1=O | 0% | -3% | 4% | .
SMILES | Vif-APOBEC3G blk | GRP78 ERSR act | Vif-APOBEC3F blk | Epigenetic derep
COCCNC(=S)N/N=C(\C)c1ccc(OC(F)F)cc1 | -1% | -7% | 25µM* | 0%
CCOc1ccccc1Nc1nnc(-c2cc3cc(OC)ccc3oc2=O)s1 | -16% | 3% | 7.1µM* | 18µM*
CCOc1ccc(-n2c(=O)c3c(C)c(C)sc3n(Cc3ccccc3C)c2=O)cc1 | . | . | . | 0%
O=[N+]([O-])/C=C\c1ccc(N2CCCC2)c(F)c1 | ? | -12% | 25µM* | 1%
CC1CCc2c(sc3nc(C(C)(C)C)nc(N4CCN(C(=O)CCl)CC4)c23)C1 (centres undefined) | -18% | -15% | 6% | .
Fc1ccc(COc2ccc3ccccc3c2CNc2nn[nH]n2)cc1 | 13µM* | -5% | -1% | -1%
